For some of these results: Potency and affinity values are given separately.
How the values were obtained:
Set-up in all cases: scale not given: direction of the effect not stated beside the values
[1] = target: Protein translocase subunit SecA (Escherichia coli (strain K12)) (UniProt P10408); test: Assay to Identify E. coli SecA ATPase Inhibitors; type: functional; details: 30 µM
[2] = target: T1, Ubiquitin-activating enzyme e1, putative (Leishmania donovani (strain BPK282A1)) (UniProt E9BSI1); test: Leishmania donovani Ubiquitin Activating Enzyme (LdE1); type: functional; details: 30 µM
T1 sequence (whole entry): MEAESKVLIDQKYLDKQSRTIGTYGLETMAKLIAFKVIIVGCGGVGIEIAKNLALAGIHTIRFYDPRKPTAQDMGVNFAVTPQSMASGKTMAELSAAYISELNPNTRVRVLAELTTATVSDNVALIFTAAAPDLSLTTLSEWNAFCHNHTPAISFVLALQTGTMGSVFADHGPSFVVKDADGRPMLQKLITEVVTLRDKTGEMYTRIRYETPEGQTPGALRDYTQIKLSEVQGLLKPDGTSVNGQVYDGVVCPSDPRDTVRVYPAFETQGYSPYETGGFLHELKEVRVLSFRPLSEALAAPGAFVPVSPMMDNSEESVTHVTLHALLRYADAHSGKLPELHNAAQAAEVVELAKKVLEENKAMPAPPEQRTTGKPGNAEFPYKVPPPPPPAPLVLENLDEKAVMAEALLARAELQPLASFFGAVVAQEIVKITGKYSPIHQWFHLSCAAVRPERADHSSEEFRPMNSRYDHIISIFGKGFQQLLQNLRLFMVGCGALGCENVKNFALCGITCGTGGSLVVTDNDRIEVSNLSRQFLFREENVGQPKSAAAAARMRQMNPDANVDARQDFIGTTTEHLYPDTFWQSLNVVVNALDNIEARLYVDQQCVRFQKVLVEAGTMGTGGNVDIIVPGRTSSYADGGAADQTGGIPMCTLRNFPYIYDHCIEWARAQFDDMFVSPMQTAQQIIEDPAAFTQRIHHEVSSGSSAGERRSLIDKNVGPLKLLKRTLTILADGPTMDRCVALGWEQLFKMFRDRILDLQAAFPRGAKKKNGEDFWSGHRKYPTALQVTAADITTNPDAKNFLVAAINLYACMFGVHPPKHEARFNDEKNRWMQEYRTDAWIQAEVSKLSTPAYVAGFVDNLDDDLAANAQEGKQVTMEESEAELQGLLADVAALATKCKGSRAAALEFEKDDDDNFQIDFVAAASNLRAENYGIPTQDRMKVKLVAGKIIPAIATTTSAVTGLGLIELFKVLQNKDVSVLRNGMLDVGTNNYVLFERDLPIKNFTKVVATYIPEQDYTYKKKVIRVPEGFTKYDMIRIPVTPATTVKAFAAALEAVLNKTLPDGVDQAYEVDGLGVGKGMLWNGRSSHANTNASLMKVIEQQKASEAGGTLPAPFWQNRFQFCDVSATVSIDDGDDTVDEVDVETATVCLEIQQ

[3] = target: AMP-activated protein kinase, AMPK (Homo sapiens) (UniProt P54646+O43741+P54619+Q9UGJ0+Q9Y478+Q13131+Q9UGI9); test: AMP-dependent Kinase enzyme assay. An in vitro enzyme assay that detects ADP turnover that is directly proportional to AMPK activity. This uses naive AMPK that is activated during the assay with MK-8722; type: functional; details: 30 µM
[4] = target: Sialic acid-binding Ig-like lectin 9 (Homo sapiens) (UniProt Q9Y336); test: Hs-Siglec9 ALPHAscreen SOP 20170721; details: 10 µM
Chain of Sialic acid-binding Ig-like lectin 9 (Homo sapiens) (Q9Y336 whole entry): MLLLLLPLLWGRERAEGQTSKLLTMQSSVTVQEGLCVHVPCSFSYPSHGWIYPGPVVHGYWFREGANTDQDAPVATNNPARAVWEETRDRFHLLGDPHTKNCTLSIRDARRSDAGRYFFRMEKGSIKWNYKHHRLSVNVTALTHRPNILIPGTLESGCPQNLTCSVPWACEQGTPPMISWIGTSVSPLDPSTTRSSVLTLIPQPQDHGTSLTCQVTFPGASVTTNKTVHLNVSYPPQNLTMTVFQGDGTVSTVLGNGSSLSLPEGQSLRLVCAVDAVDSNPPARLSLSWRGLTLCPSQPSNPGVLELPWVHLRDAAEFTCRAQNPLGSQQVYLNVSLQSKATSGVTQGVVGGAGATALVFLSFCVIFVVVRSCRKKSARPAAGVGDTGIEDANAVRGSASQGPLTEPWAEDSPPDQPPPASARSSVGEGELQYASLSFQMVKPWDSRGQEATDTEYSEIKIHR

Trypanosoma cruzi = test: Trypanosoma cruzi phosphomannomutase and mannose-1-phosphate guanylyltransferase assay; type: functional; details: 10 µM
[5] = target: T2, Arginase-2, mitochondrial (Homo sapiens) (UniProt P78540); test: in vitro enzyme assay to detect the production of urea directly proportional to the activity of Arginase II; type: functional; details: 33.3 µM; also: in the data most compounds retested in dose-response had high values
T2 sequence (whole entry): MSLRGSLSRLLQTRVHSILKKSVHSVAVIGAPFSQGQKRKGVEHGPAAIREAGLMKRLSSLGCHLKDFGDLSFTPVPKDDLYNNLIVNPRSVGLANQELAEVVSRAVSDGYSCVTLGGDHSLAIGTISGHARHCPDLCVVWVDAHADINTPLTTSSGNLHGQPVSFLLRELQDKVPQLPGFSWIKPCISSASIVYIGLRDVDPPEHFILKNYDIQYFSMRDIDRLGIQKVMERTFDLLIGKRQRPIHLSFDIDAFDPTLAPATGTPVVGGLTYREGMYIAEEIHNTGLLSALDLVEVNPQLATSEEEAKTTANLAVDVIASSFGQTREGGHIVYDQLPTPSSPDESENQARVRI

[6] = target: T3, Proteasome subunit beta (Trypanosoma cruzi) (UniProt O96673); test: Trypanosoma cruzi proteasome chymotrypsin-like activity (TcProtChymo) assay.; also: in the data most compounds retested in dose-response had high values; type: functional; details: 9.37 µM
T3 sequence (whole entry): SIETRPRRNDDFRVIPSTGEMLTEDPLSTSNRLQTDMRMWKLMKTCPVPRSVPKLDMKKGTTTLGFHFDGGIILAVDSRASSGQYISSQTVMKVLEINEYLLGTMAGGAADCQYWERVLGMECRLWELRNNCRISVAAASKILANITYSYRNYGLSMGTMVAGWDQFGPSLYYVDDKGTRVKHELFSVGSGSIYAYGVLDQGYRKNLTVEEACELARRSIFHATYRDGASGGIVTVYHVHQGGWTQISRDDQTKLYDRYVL

Homo sapiens = species on record: Homo sapiens; test: To identify inhibition of the IFN signalling (Jak-Stat) pathway via expression of an eGFP reporter gene under the control of an IFN-stimulated response element (ISRE) containing MxA promoter.; type: functional; details: 30 µM
[7] = target: T4, Tyrosyl-tRNA synthetase, putative (Trypanosoma cruzi (strain CL Brener)) (UniProt Q4DSP6); test: Trypanosoma cruzi tyrosyl tRNA synthetase (TcYRS) _High Tyrosine SOP; type: functional; details: 30 µM; also: in the data most compounds retested in dose-response had high values
T4 sequence (whole entry): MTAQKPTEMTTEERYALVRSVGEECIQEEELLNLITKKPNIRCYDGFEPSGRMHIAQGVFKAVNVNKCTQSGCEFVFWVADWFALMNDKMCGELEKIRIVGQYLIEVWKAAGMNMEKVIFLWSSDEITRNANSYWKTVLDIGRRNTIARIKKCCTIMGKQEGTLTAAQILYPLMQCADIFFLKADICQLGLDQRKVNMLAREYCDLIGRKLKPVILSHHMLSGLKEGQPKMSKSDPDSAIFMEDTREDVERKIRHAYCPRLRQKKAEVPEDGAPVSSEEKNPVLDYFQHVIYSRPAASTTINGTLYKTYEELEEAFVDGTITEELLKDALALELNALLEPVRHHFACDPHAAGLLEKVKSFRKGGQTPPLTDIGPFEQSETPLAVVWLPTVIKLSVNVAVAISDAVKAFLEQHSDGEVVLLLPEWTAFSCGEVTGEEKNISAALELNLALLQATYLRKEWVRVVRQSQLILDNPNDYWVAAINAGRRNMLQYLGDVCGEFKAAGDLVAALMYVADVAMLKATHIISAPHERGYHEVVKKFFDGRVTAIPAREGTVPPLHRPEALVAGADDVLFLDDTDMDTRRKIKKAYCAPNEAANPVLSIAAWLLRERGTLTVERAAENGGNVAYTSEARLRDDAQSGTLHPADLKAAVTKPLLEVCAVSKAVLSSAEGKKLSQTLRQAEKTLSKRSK

[8] = target: T4, Tyrosyl-tRNA synthetase, putative (Trypanosoma cruzi (strain CL Brener)); test: Trypanosoma cruzi tyrosyl tRNA synthetase (TcYRS) SOP; type: functional; details: 30 µM
[9] = target: Chromo domain-containing protein 1 (Saccharomyces cerevisiae (strain ATCC 204508 / S288c) (Baker's yeast)) (UniProt P32657); test: ScCHD-1 Enzyme Inhibition Assay; type: functional; details: 30 µM; also: in the data most compounds retested in dose-response had high values
Chain of Chromo domain-containing protein 1 (Saccharomyces cerevisiae (strain ATCC 204508 / S288c) (Baker's yeast)) (P32657 whole entry, the tested form may be a part): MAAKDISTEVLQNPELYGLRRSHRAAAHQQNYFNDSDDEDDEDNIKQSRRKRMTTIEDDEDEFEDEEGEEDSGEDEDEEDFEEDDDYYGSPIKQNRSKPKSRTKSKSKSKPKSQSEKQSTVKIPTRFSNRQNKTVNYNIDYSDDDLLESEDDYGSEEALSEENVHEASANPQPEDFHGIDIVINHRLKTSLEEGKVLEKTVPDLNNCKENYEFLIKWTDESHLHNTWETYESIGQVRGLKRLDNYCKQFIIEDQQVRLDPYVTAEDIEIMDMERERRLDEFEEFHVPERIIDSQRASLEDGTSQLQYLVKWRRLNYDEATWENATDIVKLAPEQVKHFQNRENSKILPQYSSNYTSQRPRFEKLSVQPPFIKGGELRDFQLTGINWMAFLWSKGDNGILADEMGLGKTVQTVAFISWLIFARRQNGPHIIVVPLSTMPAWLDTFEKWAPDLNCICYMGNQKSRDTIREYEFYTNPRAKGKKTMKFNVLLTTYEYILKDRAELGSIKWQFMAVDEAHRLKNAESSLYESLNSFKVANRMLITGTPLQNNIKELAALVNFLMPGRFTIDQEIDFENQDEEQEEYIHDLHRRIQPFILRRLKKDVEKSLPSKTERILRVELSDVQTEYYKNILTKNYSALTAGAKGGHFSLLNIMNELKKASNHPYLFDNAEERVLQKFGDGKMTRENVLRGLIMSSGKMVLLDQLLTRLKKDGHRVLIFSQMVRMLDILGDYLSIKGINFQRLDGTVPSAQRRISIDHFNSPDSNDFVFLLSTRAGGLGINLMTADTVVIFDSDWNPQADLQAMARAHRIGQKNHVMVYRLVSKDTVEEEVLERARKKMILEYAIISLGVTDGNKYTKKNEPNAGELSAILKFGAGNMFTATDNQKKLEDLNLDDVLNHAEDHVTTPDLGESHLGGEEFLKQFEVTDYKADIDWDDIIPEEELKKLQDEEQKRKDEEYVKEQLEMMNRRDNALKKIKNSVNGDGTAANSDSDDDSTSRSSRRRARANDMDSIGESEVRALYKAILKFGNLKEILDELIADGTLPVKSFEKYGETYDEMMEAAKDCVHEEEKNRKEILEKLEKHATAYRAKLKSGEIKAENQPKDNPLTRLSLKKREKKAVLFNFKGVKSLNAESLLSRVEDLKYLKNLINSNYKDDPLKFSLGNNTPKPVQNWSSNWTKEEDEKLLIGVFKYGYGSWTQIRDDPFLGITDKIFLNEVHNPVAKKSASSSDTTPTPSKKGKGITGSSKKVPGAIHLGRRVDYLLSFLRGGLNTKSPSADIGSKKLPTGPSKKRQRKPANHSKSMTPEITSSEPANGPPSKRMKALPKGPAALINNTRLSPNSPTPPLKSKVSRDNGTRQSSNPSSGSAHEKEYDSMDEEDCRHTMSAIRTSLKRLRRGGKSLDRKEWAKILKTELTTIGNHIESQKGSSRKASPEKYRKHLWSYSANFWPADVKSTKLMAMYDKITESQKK

Chain of Protein translocase subunit SecA (Escherichia coli (strain K12)) (P10408 whole entry): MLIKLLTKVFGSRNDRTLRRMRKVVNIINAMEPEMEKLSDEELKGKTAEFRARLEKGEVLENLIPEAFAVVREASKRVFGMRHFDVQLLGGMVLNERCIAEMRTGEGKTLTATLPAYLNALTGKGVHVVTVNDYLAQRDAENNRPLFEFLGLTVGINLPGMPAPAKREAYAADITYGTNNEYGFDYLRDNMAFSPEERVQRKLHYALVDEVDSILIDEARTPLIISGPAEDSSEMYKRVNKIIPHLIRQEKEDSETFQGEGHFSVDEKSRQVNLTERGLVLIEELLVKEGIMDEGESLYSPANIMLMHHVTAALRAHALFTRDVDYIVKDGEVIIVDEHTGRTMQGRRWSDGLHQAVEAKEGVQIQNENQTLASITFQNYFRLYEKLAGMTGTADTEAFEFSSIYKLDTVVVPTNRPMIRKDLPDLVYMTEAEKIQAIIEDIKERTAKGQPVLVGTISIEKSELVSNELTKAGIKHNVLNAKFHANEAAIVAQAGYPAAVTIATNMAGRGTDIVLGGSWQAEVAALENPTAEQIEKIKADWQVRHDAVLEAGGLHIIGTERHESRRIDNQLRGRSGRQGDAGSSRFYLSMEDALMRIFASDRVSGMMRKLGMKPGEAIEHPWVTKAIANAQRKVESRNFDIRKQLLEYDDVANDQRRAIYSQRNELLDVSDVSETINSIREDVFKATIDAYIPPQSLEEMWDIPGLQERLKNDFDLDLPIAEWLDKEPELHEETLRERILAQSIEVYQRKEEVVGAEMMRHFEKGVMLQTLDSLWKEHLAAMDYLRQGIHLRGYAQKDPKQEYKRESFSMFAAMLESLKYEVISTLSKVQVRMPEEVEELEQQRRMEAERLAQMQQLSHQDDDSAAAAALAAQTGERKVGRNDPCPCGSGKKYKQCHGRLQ

| SMILES | Percent Effect [1] [%] | Percent Effect [2] [%] | Percent Effect [3] [%] | Percent Effect [4] [%] | Percent Effect (Trypanosoma cruzi) [%] | Percent Effect [5] [%] | Percent Effect [6] [%] | Percent Effect (Homo sapiens) [%] | Percent Effect [7] [%] | Percent Effect [8] [%] | Percent Effect [9] [%] |
| --- | --- | --- | --- | --- | --- | --- | --- | --- | --- | --- | --- |
| CCCn1c(C)c(CC(=O)NC)c2c1CC(C)(C)CC2=O | -4.47 | 2.6 | -16 | 0.225 | -1.08 | -6.9 | 2.66 | 2.97 | 5.38 | 8.64 | 2.86 |
| CCOc1ccc(C#N)cc1NCC(=O)Nc1cc(C)no1 | -6.06 | 17.7 | -5.05 | -0.0832 | 3.68 | -7.99 | 4.34 | -2.7 | 3.45 | -130 | -5.12 |
| Cc1ccccc1C1(CNC(=O)NCCc2nnc3n2CCC3)CC1 | -1.76 | -5.26 | -101 | 5.17 | -3.41 | -2.37 | 7.19 | -19.3 | 0 | -2.6 | -0.461 |
| Cc1c(C)n(-c2ccccn2)c2nc3c(c(N)c12)CCCC3 | -1.37 | -14.7 | 7.92 | 7.22 | -3.34 | -10 | 25.1 | 5.7 | 1.06 | -51.3 | -7.7 |
| c1coc(CN2Cc3nccn3CC(Cn3cncn3)C2)c1 (stereo not given) | -4.49 | -2.74 | -1.24 | 1.11 | -2.38 | -4.39 | 6.25 | -3.99 | 1.04 | 1.24 | -1.23 |
| COCc1ccccc1CNc1nnc(C)c(C)c1C#N | -6.03 | 5.41 | -21.1 | -1.29 | -1.39 | 4.62 | 17.9 | 30.3 | 4.95 | 6.1 | -2.15 |
| O=C(CCCc1ncc(-c2ccccc2)o1)N1CCN(CCO)CC1 | -2.7 | 20.2 | 6.12 | -6.16 | -1.04 | 3.04 | 14.2 | 6.15 | 4.43 | 13.9 | -3.58 |
| COc1ccccc1OCCN1CCCC(c2noc(C3CC3)n2)C1 (stereo not given) | -3.76 | 0 | -2.32 | -0.399 | -2.24 | 3.12 | 5.41 | -3.11 | 2.73 | 6.17 | -4.48 |
| CN(CC1(O)CCCN(c2ccccn2)C1)C(=O)Cc1ccsc1 (stereo not given) | -5.09 | 4.05 | 12 | 3.61 | -0.198 | -1.62 | -2.18 | -8.8 | 6.45 | 9.09 | 3.9 |
| CC(C)[C@H](NC(=O)NC1CCS(=O)(=O)C1)C(=O)NCc1cccnc1 (stereo not given in full) | 1.49 | -1.33 | 5.47 | 2.33 | -4.52 | -5.46 | 7.95 | -6.4 | 0 | 5.13 | 1.13 |
| NC(=O)c1csc(C(=O)N2CCCCC2Cn2cccn2)c1 (stereo not given) | -5.35 | 13.5 | 1.44 | 6.12 | -0.279 | -3.88 | 0.539 | 16.2 | 5.94 | 13.4 | 1.19 |
| CCC(O)CNC(=O)c1coc(COc2ccc3sc(C)nc3c2)n1 (stereo not given) | -6.39 | -2.74 | -4.19 | -4.04 | -0.392 | -2.73 | 0.71 | 50 | -1.07 | 0 | 2.81 |
| CCCc1n[nH]c(C2CN(CCNS(=O)(=O)CC)CCO2)n1 (stereo not given) | -1.25 | 19 | 4.75 | -2.28 | -0.718 | 1.5 | 12.9 | 18.3 | 8.33 | 15.2 | -20.1 |
| O=C(C1=CCCC1)N1CCO[C@H]2[C@@H](Oc3ccccn3)CC[C@@H]21 | -2.61 | 13.3 | 4.5 | 0.0747 | 0.787 | 3.96 | 9.96 | 9.01 | 7.45 | 16.7 | -3.61 |
| Cc1nc(CN2CCCN(C(=O)C(C)OCC3CC3)CC2)cs1 (stereo not given) | -1.24 | 3.8 | 0.098 | 0.839 | 3.38 | 0.215 | 10.6 | 4.67 | 3.12 | 2.53 | -18.2 |
| O=S(=O)(NCC1(O)CCOc2ccccc21)c1cccs1 (stereo not given) | -8.36 | 0 | 3.61 | -4.67 | -3.72 | -0.455 | 5.86 | 8.26 | 1.07 | 5 | 0.9 |
| COc1ccccc1C(=O)NC(C)CC(=O)O (stereo not given) | -6.61 | 11.4 | 1.36 | -1.14 | 1.74 | 1.07 | 2.92 | 12.6 | 5.21 | 15.2 | -12.9 |
| COc1ccccc1CC(=O)NCc1c(C)nc2cc(=O)[nH]n2c1C | -2.98 | 0 | -13.8 | 9.27 | 3.01 | 1.53 | 8.02 | 7.43 | 4.41 | 7.32 | -7.8 |
| CC(C(=O)NCc1ccc(N2CCNC(=O)C2)cc1)n1cncn1 (stereo not given) | -6.76 | 26 | -36.6 | 17.6 | 8.24 | 1.42 | 5.57 | 14.6 | 5.83 | 21.9 | -12.2 |
| COC(=O)c1cc(C(=O)N2CCOCC2(C)C)n(-c2ccccc2)n1 | -2.65 | 7.89 | 4.52 | 4.64 | 6.2 | -6.13 | 0 | -3.57 | 4.41 | 17.1 | -9.02 |

Source: ChEMBL document CHEMBL3988442, “University of Dundee, Small-Polar-MMV Screening Library” (2021)
